Consider 40 compounds from PubChem BioAssay (EPA / NIEHS).

Where “and” joins values, the source holds several entries; their conditions need not be identical. Identical values can stand only once. Calls of active or inactive are those of the source. The calls were made as follows: active = hit-call score of the fitted dose curve at least 0.9, where 1 is the maximum; inactive = score below 0.9.

Read-out in this assay: Interleukin-1 alpha (IL1a), IL1A (gene 3552)
Put plainly: BSK_LPS_IL1a: BioMAP Diversity Plus: LPS Assay for Interleukin-1 alpha (IL1a) Biomarker Activity (AID 2283080). The following applies: primary human HUVEC with PBMC; actives raise or lower the signal. The method, then: BSK_LPS is a cell-based, multiplexed-readout assay that uses umbilical vein endothelium and peripheral blood mononuclear cells, a human vascular primary cell co-culture, with measurements taken at 24 hours after chemical dosing in a 96-well plate.BSK_LPS_IL1a is an assay component measured in the BSK_LPS assay. It measures IL-a antibody related to regulation of gene expression using ELISA technology.Data from the assay component BSK_LPS_IL1a was analyzed into 1 assay endpoint. This assay endpoint, BSK_LPS_IL1a, was analyzed with bidirectional fitting relative to DMSO as the negative control and baseline of activity. Using a type of binding reporter, gain or loss-of-signal activity can be used to understand changes in the signaling as they relate to the gene IL1A. Furthermore, this assay endpoint can be referred to as a primary readout, because this assay has produced multiple assay endpoints where this one serves a signaling function. To generalize the intended target to other relatable targets, this assay endpoint is annotated to the cytokine intended target family, where the subfamily is interleukins.
The levels of cell surface (or secreted, indicated by the prefix "s") biomarker endpoints were measured by ELISA. Overt cytotoxicity to cells in confluent adherent cultures (all systems other than the BT system) was assessed by measuring total protein levels using sulforhodamine B (SRB) staining in parallel cultures at the time of biomarker measurements, indicated as SRB endpoints. For proliferation assays for adherent cell types, individual cell types are cultured at sub-confluence and relative cell numbers quantified by SRB staining at time points optimized for each system (48 h: 3C and CASM3C systems; 72 h: BT and HDF3CGF systems; 96 h: SAg system). SRB was performed by staining cells with 0.1% SRB after fixation with 10% TCA and reading wells at 560 nm.Viability and proliferation of PBMC (T cells) was quantified by Alamar Blue reduction for the SAg and BT systems. For PBMC viability (referred to as PBMC Cytotoxicity within the assay endpoint names), cells were plated (75,000/well in a 96-well plate) and then chemical samples added for 1 h before addition of activators, SEB and TSST-1 (20 ng/mL final concentration each). Cells were incubated for 90 h. Then, Alamar Blue (20 uL/well) (Invitrogen, Cat DAL1100) was added for 6 h, and the plates were read with a fluorescence microplate reader at 546/580 nm (excitation/emission). For PBMC proliferation, cells were plated and activated as above but incubated for only 16 h prior to addition of Alamar Blue. Plates were read after 6 h.
As to `COc1nc(C)nc(NC(=O)NS(=O)(=O)c2ccccc2Cl)n1`, the result was inactive.
Same read-out and setting: the value for `CCOC(=O)C(Cl)Cc1cc(-n2nc(C)n(C(F)F)c2=O)c(F)cc1Cl` (stereo not given) was “inactive”.
For the compound `CN(C)C(=S)SSC(=S)N(C)C`, the AC50 is 16.1 µM (active).
Regarding `O=C(O)COc1nc(Cl)c(Cl)cc1Cl`, the result was inactive.
The same measure, in the same setting: the result for `Cc1cc(Cl)ccc1OCC(=O)O` reads “inactive”.
Regarding `C#CCOS(=O)OC1CCCCC1Oc1ccc(C(C)(C)C)cc1` (stereo not given), the AC50 was 16.4 µM (active).
Consider `COc1nc(NC(C)C)nc(NC(C)C)n1`, for which the outcome was inactive.
In the case of `COC(=O)C=C(C)OP(=O)(OC)OC`, the result was inactive.
For the compound `CS/C(C)=N/OC(=O)N(C)SN(C)C(=O)O/N=C(\C)SC`, the AC50 was 15.6 µM (active).
For the compound `COc1nc(C)nc(NC(=O)NS(=O)(=O)c2ccccc2CCC(F)(F)F)n1`, the result was inactive.
The same measure, in the same setting: the result for `N#CC(CCc1ccc(Cl)cc1)(Cn1cncn1)c1ccccc1` (stereo not given) reads “inactive”; that for `COc1cnc(OC)n2nc(NS(=O)(=O)c3c(OCC(F)F)cccc3C(F)(F)F)nc12`, “inactive”.
On the same count and under the same terms, the result for `CCCCOC(=O)c1ccccc1C(=O)OCCCC` reads “inactive”.
In the case of `CC(C)Oc1cc(-n2nc(C(C)(C)C)oc2=O)c(Cl)cc1Cl`, the AC50 is 32.7 µM (active).
In the case of `CCOP(=S)(OCC)SCn1c(=O)oc2cc(Cl)ccc21`, the outcome was inactive.
In the case of `CC1COC(Cn2cncn2)(c2ccc(Oc3ccc(Cl)cc3)cc2Cl)O1` (stereo not given), the AC50 was 32 µM (active).
In the case of `N#Cc1nn(-c2c(Cl)cc(C(F)(F)F)cc2Cl)c(N)c1S(=O)C(F)(F)F` (stereo not given), the AC50 is 35.9 µM (active).
Take `C=CC1(C)OC(=O)N(c2cc(Cl)cc(Cl)c2)C1=O` (stereo not given): the result was inactive.
For `CCc1nn(C)c(C(=O)NCc2ccc(C(C)(C)C)cc2)c1Cl`, the AC50 was 33 µM (active).
Turning to `CCCCNC(=O)n1c(NC(=O)OC)nc2ccccc21`, the result was inactive.
Regarding `COC(=O)c1ccccc1C(=O)OC`, the result was inactive.
For the compound `CCCN(CCC)c1c([N+](=O)[O-])cc(S(N)(=O)=O)cc1[N+](=O)[O-]`, the AC50 is 33.5 µM (active) [middle of 4 runs].
On the same count and under the same terms, the value for `COP(=S)(OC)Oc1nc(Cl)c(Cl)cc1Cl` was 27 µM (active); that for `C=CCC1=C(C)[C@@H](OC(=O)[C@@H]2[C@@H](C=C(C)C)C2(C)C)CC1=O` was 32.3 µM (active).
Consider `O=C(Nc1ccccc1)Nc1ccnc(Cl)c1`, for which the result was inactive.
Consider `Fc1ccc(Oc2ccnc3cc(Cl)cc(Cl)c23)cc1`, for which the AC50 is 14.6 µM (active).
For `O=C(O)c1nc(Cl)ccc1Cl`, the result was inactive.
In the case of `CC(C)(C)c1ccc(CSc2cnn(C(C)(C)C)c(=O)c2Cl)cc1`, the AC50 was 20 µM (active).
With `COP(N)(=O)SC` (stereo not given), the outcome was inactive.
Same read-out and setting: the result for `Cc1ccc(-c2c(Cl)nc(C#N)n2S(=O)(=O)N(C)C)cc1` reads “inactive”.
`COc1ccc(C(c2ccc(OC)cc2)C(Cl)(Cl)Cl)cc1`: the AC50 is 32.5 µM (active).
In the case of `CCCC1COC(Cn2cncn2)(c2ccc(Cl)cc2Cl)O1` (stereo not given), the result was inactive.
Same read-out and setting: the result for `OC(c1ccc(Cl)cc1)(c1cncnc1)c1ccccc1Cl` (stereo not given) reads “inactive”; that for `CC1=C(C(=O)Nc2ccccc2)SCCO1`, “inactive”.
The same measure, in the same setting: the result for `CCON=C(CC)C1=C(O)CC(c2c(C)cc(C)cc2C)CC1=O` (stereo not given) reads “inactive”.
Consider `N#Cc1cc(Br)c(O)c(Br)c1`, for which the concentration at half-maximal activity (AC50) is 20 µM (active).
Take `CCNc1nc(Cl)nc(NCC)n1`: the outcome was inactive.
For the compound `CCCCNC(=O)OCC#CI`, the AC50 was 23.2 µM (active) and 13 µM (active).
As to `CCOc1cc(Oc2ccc(C(F)(F)F)cc2Cl)ccc1[N+](=O)[O-]`, the outcome was inactive.
Same read-out and setting: the value for `CCNc1nc(Cl)nc(NC(C)C)n1` was “inactive”.

As a reminder, the AC50 is the concentration giving half of the maximal activity seen.
